Laboratory results taken from PubChem BioAssay AID602346 (Broad Institute, 2012).
The whole screen tested about 340,000 compounds, of which about 1,200 (0.35%) were called active. The sample holds actives, similar compounds and a random draw of the others, so the mix is not that of the screen. Cut-off read from the data, not from the text of the source: active = inhibition above about 50% (passing the limit was not always enough); inconclusive = no clear call, values can overlap the other calls; inactive = below about 31%.

Test: blockers of Vif multimerization in cells – imaging, HEK293T, single point, primary screen (AID 602346)
Conditions: Vif self-association by quenched fluorescence, 24 h, at 7.49 µM, stronger effect = higher value

Structure (SMILES) | inhibition
Cc1ccc(Cn2c(C)c(C(=O)NCc3ccccc3C(F)(F)F)sc2=O)cc1 | 4.56% (inactive)
CN(C)C(=S)Nc1ccc(Br)cc1Cl | 1.91% (inactive)
COc1ccc(CC(NC(C)=O)C(=O)N2CCN(C(=O)Nc3cccc(Cl)c3)CC2)cc1OC (centres undefined) | 50.1% (active)
CN(C)C(=O)c1cc(Br)ccc1Cl | 102% (active)
Cc1ccc(C)c(N2CCN(S(=O)(=O)c3ccc4c(c3)oc(=O)n4C)CC2)c1 | -13.1% (inactive)
Cc1ccc(C)c(N2CCN(S(=O)(=O)c3c(C)[nH]c(C)c3C(=O)N3CCCC3)CC2)c1 | 1.25% (inactive)
COc1ccc(CC(N)c2csc(NC(=O)Nc3ccc(C(C)C)cc3)n2)cc1 (centres undefined) | -7.74% (inactive)
CC(C)Nc1nc(NCCOc2ccccc2Cl)c2sccc2n1 | -13.3% (inactive)
Nc1c(N(Cc2ccco2)C(=O)c2cccc(F)c2)c(=O)[nH]c(=O)n1Cc1ccccc1 | 6.01% (inactive)
O=C(c1ccco1)N1CCN(C(=O)C2c3ccccc3Oc3ccccc32)CC1 | 2.39% (inactive)
Cc1nc2c(OCC(=O)C(C)(C)C)cccn2c1N(C)Cc1cccs1 | -0.585% (inactive)
O=C(O)c1ccc(N/N=C/c2cn(-c3ccccc3)nc2-c2cccs2)cc1 | -6.33% (inactive)
CC(=O)NC1CCN(CC(=O)Nc2nccs2)CC1 | 4.49% (inactive)
Cc1ccc(-c2cnc(C(O)c3cc(Cl)cc(Cl)c3)[nH]2)cc1 (centres undefined) | -6.84% (inactive)
COc1ccc(NC(=O)c2cn(-c3ccccc3)nc2SC)cc1 | -9.63% (inactive)
COc1ccc(-c2cc(NC=O)c3ncc(-c4cc(OC)c(OC)c(OC)c4)n3c2)c(OC)c1 | 21.8% (inactive)
COc1ccc(/C(C)=N/NC(=O)c2ccc3nc[nH]c3c2)cc1 | 1.81% (inactive)
O=C(Nc1ccc2oc(-c3ccc4ccccc4c3)nc2c1)c1cccs1 | 52.2% (active)
Cn1c(/C(C#N)=C2/CCCCCN2)nc2ccccc21 | 5.07% (inactive)
COc1ccc(-c2nn(-c3ccccc3)cc2/C=C\C(=O)N2CCOCC2)cc1[N+](=O)[O-] | 1.35% (inactive)
O=C(/C=C\c1cn(-c2ccccc2)nc1-c1cccs1)N1CCOCC1 | 87.7% (active)
O=C(NCc1cccc(Cl)c1)C1CCC(=O)N(C2CC2)C1 (centres undefined) | -0.951% (inactive)
CC[C@]1(O)C[C@@H]2CN(CCc3c([nH]c4ccccc34)[C@@](C(=O)OC)(c3cc4c(cc3OC)N(C)[C@H]3[C@@](O)(C(=O)OC)[C@H](OC(C)=O)[C@]5(CC)C=CCN6CC[C@]43[C@@H]65)C2)C1 | 79.8% (active)
COc1ccc(CC(N)c2csc(NC(=O)Cc3ccccc3)n2)cc1 (centres undefined) | -11.3% (inactive)
CC(=O)NC(Cc1c[nH]c2ccccc12)C(=O)NCCc1ccccc1 (centres undefined) | 50.4% (active)
O=C(CCCN1C(=O)C(c2ccccc2)Oc2cccnc21)Nc1ccccc1Br (centres undefined) | 6.43% (inactive)
COc1ccc(OC)c(C(=O)NC2CCCc3c2cnn3-c2cc(C)cc(C)c2)c1 (centres undefined) | -9.82% (inactive)

Structure (SMILES) | inhibition
COC(=O)NNC1=CC(=O)CC(C)(C)C1 | 7.17% (inactive)
CN(C)c1cccc(NC(=O)c2ccc(-c3ccc(F)c(F)c3)c3ccoc23)c1 | 3.47% (inactive)
CSCCC(c1nnnn1Cc1ccccc1)N1CCN(C/C=C/c2ccccc2)CC1 (centres undefined) | -1.75% (inactive)
FC(F)(F)c1nnc2ccc(N3CCN(c4ccccc4)CC3)nn12 | 19.6% (inactive)
CCc1cc(-c2nnn(CCC3COCCO3)c2CC)ccc1-c1cn(Cc2ccc3ccccc3c2)nn1 (centres undefined) | -19.8% (inactive)
CCOC(=O)C1CCCN(C(=O)c2cc(-c3cccs3)oc2C)CC1 (centres undefined) | -8.46% (inactive)
Cc1ccc(CCC(=O)Nc2ncc(Cc3cc(Cl)ccc3Cl)s2)o1 | 144% (active)
COc1ccc(O)c(C(=O)c2cnc3c(c2)c(-c2ccc(F)cc2)c(C#N)c(=O)n3C)c1 | 1.06% (inactive)
COc1ccc(C(=O)N[C@H](C(=O)NCc2ccccc2)C(C)C)cc1 | 4.63% (inactive)
NS(=O)(=O)c1ccc(-c2ccc(/C=C3\SC(=O)NC3=O)o2)cc1 | 55.8% (active)
COc1ccc(C(NC(=O)C2CCN(CCCc3ccccc3)CC2)c2cccs2)cc1 (centres undefined) | 14.2% (inactive)
O=C(NCc1cccc(Cl)c1)C1CCN(c2nnc(N3CCCC3=O)s2)CC1 | 3.92% (inactive)
COc1ccc(CC(NC(C)=O)C(=O)NC2CCN(C(=O)Nc3ccc(C#N)cc3)CC2)cc1OC (centres undefined) | -4.35% (inactive)
CCN(CC)CCCC(C)n1c2nc(=O)[nH]c(=O)c-2nc2cc(Cl)ccc21 (centres undefined) | 128% (active)
Nc1nnc2c(C(F)(F)F)nc3ccccc3n12 | 44% (inactive)
CC(=O)Nc1cc(-c2ccccc2N(C)C)cn2c(-c3ccc(F)c(Cl)c3)cnc12 | -4.22% (inactive)
CN(C)CCCn1c(N)c(C#N)c2nc(C#N)c(C#N)nc21 | 52.6% (active)
CC(=O)Nc1cccc(-c2ccnc3c2CC(C)(C(=O)NCc2ccccc2)O3)c1 (centres undefined) | -11.2% (inactive)
CCN1C(=O)c2cccc3c(S(=O)(=O)Nc4ccccc4O)ccc1c23 | 112% (active)
O[C@H]1C[C@H](c2ccc(Cl)cc2)N(Cc2cccs2)C[C@@H]1n1cc(C2CC2)nn1 | -12.7% (inactive)
CCCCCCNC(=O)O[C@H]1CN(C(=O)OC(C)C)N(C(=O)OC(C)C)[C@@H]2CN(S(=O)(=O)c3ccc(C)cc3)C[C@]12O | -2.14% (inactive)
CN(C)C(=O)c1cccc(-c2cnc3sc(NCc4ccc5c(c4)OCO5)nn23)c1 | -12% (inactive)
O=C(COc1ccccc1Cl)Nc1ccc(C(=O)c2ccc(C(=O)O)cc2)cc1 | 21.3% (inactive)
CCCCN(C=O)c1c(CC)nc2c(OCCC3CCCCC3)cccn12 | -3.38% (inactive)
C=C1C(=O)[C@]23C[C@H]1CCC2[C@@]1(C)C(C[C@@H]3O)[C@](C)(C(=O)O)CC[C@@H]1O (some centres undefined) | 12.6% (inactive)
CCOC(=O)c1cc(-c2sc(NC(=O)c3ccccc3)nc2C)n(Cc2ccccc2)n1 | -2.32% (inactive)
O=C(NC(c1ccc(-c2ccccc2)cc1)c1cnccn1)C1CCN(CCOc2ccc(Cl)cc2Cl)CC1 (centres undefined) | 4.85% (inactive)
